The results in this text go back to PubChem BioAssay AID2284117 (EPA ToxCast).

The source made the active and inactive calls. The calls were made as follows: active = hit-call score of the fitted dose curve at least 0.9, where 1 is the maximum; inactive = score below 0.9.

Sequence of human PDE4A1A Phosphodiesterase, PDE4A (gene 5141) (P27815 whole entry, looked up): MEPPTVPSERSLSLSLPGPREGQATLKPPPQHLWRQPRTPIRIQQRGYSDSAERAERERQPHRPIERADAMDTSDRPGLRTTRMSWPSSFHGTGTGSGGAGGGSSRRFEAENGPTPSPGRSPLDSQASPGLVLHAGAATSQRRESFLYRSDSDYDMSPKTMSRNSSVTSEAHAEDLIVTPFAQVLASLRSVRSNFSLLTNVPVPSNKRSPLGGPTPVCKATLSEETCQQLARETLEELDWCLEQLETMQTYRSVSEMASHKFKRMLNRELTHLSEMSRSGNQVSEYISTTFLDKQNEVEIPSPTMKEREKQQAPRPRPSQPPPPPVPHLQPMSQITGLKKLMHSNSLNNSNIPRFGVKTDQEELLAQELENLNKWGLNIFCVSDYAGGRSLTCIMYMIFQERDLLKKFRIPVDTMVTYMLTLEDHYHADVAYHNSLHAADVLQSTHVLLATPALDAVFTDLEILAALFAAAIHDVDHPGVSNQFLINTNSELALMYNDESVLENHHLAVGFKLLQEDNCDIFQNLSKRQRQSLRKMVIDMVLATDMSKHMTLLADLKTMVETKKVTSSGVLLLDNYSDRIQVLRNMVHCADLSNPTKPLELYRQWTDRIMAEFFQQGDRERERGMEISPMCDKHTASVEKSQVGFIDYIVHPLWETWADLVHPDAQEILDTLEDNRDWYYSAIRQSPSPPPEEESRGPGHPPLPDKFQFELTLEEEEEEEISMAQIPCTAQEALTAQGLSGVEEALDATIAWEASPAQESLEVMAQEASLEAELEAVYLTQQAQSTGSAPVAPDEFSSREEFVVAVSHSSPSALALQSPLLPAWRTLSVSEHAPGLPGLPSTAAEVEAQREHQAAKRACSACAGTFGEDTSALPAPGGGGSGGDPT

This experiment addresses human PDE4A1A Phosphodiesterase, PDE4A (gene 5141) (UniProt P27815). The experiment in a line: ERF_FR_ENZ_hPDE4A: Eurofins (ERF) Enzymatic LeadHunter Assay for human PDE4A1A Phosphodiesterase. As for the experimental part: ERF_FR_ENZ_hPDE4A is a biochemical, single-readout assay that uses extracted gene-proteins in a cell-free assay. Measurements were taken 0.33 hour after chemical dosing in a 96-well plate. See PDE4A1A Human Phosphodiesterase Enzymatic Assay, Cerep.ERF_FR_ENZ_hPDE4A is an assay component calculated from the ERF_FR_ENZ_hPDE4A assay. It is designed to measure enzyme activity using a type of enzyme reporter as detected by scintillation counting with radiometry technology.Data from the assay component ERF_FR_ENZ_hPDE4A was analyzed at the assay endpoint, ERF_FR_ENZ_hPDE4A, in the positive analysis fitting direction relative to DMSO as the negative control and baseline of activity. Using a type of enzyme reporter, loss-of-signal activity can be used to understand changes in enzymatic activity as they relate to gene PDE4A. To generalize the intended target to other relatable targets, this assay endpoint is annotated to the phosphodiesterase intended target family, where the subfamily is cyclic nucleotide signaling.
Human cells are incubated for 10 minutes at room temprature with [3H]cAMP + cAMP (0.5uM) as sunstrate and Nitrendipine as control inhibitor. Test Sample Requirements: Minimum for 1) Screen: 60 ul of 10 mM stock -OR- 1 mg (pre-weighed) for 10 uM final testing. 2) Dose Response: 90 ul of 10 mM stock -OR- 1 mg (pre-weighed) for a top concentration at 10 uM.
In general, AC50 refers to the concentration giving half of the maximal activity seen. `COc1cc(CCC(=O)CC(=O)CCc2ccc(O)c(OC)c2)ccc1O`: the AC50 was 2.66 µM (active).
